In ChEMBL document CHEMBL2218924, “A broad activity screen in support of a chemogenomic map for kinase signalling research and drug discovery” (Biochem J, 2013) one finds residual activity data, which are given here for one molecule.

The target of test [1] is Tyrosine-protein kinase SYK (Homo sapiens) (UniProt P43405). The following applies: at 10 µM.
The target of test [2] is T1, Mitogen-activated protein kinase kinase kinase 7 (Homo sapiens) (UniProt O43318).
T1 sequence (whole entry): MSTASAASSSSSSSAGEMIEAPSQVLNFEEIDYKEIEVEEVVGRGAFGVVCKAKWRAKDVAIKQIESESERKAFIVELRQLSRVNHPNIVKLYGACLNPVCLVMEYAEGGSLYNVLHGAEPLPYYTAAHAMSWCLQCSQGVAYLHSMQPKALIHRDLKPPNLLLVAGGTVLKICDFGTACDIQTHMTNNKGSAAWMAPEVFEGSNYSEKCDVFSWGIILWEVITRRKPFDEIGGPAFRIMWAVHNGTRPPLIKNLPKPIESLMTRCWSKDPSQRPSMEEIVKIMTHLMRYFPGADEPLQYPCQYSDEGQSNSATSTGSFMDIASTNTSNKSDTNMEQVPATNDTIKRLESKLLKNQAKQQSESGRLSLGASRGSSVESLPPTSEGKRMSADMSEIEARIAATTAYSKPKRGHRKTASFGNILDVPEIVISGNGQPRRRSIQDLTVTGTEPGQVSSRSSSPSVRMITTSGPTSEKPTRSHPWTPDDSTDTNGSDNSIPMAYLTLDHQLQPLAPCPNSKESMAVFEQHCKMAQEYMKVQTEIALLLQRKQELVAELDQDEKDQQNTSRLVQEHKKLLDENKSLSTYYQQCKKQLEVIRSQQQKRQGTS
The following applies: at 1 µM.

Test [3] deals with T1, Mitogen-activated protein kinase kinase kinase 7 (Homo sapiens). The following applies: at 10 µM.
The target of test [4] is T2, Serine/threonine-protein kinase TAO1 (Homo sapiens) (UniProt Q7L7X3).
T2 sequence (whole entry): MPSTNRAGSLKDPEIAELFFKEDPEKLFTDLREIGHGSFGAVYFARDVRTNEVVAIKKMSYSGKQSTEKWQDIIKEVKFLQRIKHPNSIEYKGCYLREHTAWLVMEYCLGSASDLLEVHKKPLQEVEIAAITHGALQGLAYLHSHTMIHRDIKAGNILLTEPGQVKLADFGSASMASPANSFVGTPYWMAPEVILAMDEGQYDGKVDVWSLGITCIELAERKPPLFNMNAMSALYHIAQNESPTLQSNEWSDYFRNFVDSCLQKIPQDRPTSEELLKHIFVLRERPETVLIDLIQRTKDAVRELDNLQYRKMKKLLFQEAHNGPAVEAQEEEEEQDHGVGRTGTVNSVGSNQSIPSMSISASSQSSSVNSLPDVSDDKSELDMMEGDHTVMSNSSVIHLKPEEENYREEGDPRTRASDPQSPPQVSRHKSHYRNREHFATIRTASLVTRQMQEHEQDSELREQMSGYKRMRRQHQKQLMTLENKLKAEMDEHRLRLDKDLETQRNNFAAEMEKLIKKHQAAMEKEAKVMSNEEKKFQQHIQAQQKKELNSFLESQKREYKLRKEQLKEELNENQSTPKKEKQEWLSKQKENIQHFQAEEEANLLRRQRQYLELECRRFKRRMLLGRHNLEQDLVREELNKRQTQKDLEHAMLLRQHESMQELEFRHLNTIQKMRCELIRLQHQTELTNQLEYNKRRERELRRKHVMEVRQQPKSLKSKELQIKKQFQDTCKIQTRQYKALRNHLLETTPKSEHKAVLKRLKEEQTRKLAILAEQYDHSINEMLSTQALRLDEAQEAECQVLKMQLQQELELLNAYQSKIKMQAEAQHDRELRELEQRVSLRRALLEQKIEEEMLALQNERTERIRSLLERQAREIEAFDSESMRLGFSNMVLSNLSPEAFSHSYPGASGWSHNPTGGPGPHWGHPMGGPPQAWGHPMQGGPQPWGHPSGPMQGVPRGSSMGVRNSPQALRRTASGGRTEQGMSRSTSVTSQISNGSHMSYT
As to conditions: at 1 µM.

For test [5], the target named is T2, Serine/threonine-protein kinase TAO1 (Homo sapiens). As to conditions: at 10 µM.
Test [6] concerns the target T3, Serine/threonine-protein kinase TAO2 (Homo sapiens) (UniProt Q9UL54).
T3 sequence (whole entry): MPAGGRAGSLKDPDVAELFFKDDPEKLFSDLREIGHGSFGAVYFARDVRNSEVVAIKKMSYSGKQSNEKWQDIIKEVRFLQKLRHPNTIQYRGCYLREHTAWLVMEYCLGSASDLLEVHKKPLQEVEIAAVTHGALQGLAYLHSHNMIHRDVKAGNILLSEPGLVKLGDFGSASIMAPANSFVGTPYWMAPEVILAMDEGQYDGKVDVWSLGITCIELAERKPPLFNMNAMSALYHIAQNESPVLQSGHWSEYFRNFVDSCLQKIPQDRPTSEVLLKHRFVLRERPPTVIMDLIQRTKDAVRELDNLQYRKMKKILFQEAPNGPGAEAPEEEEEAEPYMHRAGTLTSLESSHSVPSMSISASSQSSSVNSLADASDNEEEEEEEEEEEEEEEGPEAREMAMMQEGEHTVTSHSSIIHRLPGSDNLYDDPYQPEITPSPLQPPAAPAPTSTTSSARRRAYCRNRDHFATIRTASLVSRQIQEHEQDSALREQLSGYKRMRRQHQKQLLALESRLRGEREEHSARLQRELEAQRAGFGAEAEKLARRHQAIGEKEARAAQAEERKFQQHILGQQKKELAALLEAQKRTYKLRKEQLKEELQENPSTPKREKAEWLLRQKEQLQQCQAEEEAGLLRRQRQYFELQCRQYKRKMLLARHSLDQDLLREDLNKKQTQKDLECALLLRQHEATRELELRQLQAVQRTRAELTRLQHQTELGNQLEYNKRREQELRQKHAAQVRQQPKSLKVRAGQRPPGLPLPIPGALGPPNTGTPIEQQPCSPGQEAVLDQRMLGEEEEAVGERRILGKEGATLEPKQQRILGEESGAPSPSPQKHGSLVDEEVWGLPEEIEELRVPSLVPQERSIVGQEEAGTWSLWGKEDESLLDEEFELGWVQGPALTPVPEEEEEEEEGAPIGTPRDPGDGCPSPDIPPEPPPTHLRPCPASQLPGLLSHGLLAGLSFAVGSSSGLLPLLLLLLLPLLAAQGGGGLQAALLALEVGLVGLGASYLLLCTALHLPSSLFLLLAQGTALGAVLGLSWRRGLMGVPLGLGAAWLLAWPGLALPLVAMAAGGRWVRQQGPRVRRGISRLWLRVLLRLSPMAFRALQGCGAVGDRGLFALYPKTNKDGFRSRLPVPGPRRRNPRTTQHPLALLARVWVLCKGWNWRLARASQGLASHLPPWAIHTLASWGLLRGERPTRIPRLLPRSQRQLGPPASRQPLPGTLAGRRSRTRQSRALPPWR
The following applies: at 1 µM.

Test [7] has as its target T3, Serine/threonine-protein kinase TAO2 (Homo sapiens). As to conditions: at 10 µM.
The target of test [8] is T4, Serine/threonine-protein kinase TAO3 (Homo sapiens) (UniProt Q9H2K8).
T4 sequence (whole entry): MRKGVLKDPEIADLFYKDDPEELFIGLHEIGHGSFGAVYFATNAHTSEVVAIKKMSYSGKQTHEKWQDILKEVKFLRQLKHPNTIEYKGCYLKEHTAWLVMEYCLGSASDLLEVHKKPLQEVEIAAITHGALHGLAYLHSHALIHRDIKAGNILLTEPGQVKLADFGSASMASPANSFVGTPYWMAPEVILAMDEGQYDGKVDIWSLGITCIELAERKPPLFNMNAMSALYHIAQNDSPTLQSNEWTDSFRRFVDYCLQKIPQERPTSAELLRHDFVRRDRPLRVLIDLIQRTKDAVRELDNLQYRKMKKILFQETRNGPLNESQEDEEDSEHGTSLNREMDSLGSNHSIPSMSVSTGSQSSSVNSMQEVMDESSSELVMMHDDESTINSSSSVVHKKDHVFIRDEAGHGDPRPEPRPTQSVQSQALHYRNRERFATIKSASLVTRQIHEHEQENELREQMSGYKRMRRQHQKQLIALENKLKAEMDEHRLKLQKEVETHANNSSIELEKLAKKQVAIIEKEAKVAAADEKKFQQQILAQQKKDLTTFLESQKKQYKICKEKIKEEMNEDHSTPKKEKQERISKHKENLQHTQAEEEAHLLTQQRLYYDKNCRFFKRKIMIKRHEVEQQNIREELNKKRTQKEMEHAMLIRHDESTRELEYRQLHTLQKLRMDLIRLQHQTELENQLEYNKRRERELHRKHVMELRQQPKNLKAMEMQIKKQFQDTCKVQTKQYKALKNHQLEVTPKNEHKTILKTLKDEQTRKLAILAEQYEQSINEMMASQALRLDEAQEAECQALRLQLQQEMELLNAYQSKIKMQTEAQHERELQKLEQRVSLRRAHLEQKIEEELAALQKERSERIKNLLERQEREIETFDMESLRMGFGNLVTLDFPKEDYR
As to conditions: at 1 µM.

In test [9] the target is T4, Serine/threonine-protein kinase TAO3 (Homo sapiens). The following applies: at 10 µM.
Test [10] addresses T5, Serine/threonine-protein kinase TBK1 (Homo sapiens) (UniProt Q9UHD2).
T5 sequence (whole entry): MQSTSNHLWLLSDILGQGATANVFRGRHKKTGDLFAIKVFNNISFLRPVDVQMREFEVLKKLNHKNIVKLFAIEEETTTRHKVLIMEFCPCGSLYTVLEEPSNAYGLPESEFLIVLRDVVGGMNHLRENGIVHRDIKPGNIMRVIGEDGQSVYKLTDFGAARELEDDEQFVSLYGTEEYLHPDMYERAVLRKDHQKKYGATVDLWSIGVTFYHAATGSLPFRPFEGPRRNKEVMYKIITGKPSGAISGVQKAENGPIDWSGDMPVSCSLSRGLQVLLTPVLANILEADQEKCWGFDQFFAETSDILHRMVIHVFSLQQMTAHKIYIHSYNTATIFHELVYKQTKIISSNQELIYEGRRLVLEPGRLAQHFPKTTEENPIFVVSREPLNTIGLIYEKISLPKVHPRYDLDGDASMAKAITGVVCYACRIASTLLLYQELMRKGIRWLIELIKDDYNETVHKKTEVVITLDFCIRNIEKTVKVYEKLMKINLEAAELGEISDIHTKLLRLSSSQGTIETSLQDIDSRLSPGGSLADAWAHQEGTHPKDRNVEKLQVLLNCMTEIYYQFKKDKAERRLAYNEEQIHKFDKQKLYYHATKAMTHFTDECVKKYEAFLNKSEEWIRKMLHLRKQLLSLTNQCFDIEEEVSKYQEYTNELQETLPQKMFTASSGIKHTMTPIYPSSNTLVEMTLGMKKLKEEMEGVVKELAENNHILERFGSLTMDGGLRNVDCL
The following applies: at 1 µM.

Each structure is given as a SMILES string.

On to `O=[N+]([O-])c1ccc(-c2nc(-c3ccc(F)cc3)c(-c3ccncc3)[nH]2)cc1`, for which the residual activity in [1] turned out to be 107%; in test [2] it was 104%; in test [3], 91%; in test [4], 97%; in [5] it was 91%; in test [6], 109%. For the same molecule, the residual activity amounted to 103% in [7], 98% in test [8], 96% in test [9] and 87% in test [10].
